Measurements taken from the supplement of paper PMC12339681.
Where a name gives a salt, the structure may show the parent alone.

These compounds were tested on PBMC-derived induced microglia-like cells (piMGLC) (assay: synaptosome phagocytic index relative to DMSO control (fraction of DMSO); higher = more phagocytosis). Conditions: concentration: 10 uM (2 uM for compounds listed in Table S2); pretreatment time: 24 h; assay time: 3 h.
Protocol: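 PBMC-derived induced microglia-like cells (piMGLCs) in 96-well plates were pretreated for 24 h with CNS-penetrant library compounds (MedChemExpress HY-L028), mostly at 10 uM; Table S2 lists 9 compounds at 2 uM. pHrodo-Red-labelled human iPSC-neuron synaptosomes (3 ug/well) were then added for 3 h, and cells were fixed and imaged by confocal microscopy. Phagocytic index (synaptosome area / cell count, CellProfiler) is a mean over 3 replicate wells on different plates, normalized to the DMSO control. Compounds leaving <10% of DMSO cell count were marked toxic and given no value.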

**Q.** How did the synaptosome phagocytic index turn out when `COc1cc2ncnc(Nc3cccc(Cl)c3F)c2cc1OC(=O)N1CCN(C)C[C@H]1C` [Zorifertinib] was run?
**A.** 0.285

**Q.** With `CO[C@H]1C[C@@H]2CC[C@@H](C)[C@@](O)(O2)C(=O)C(=O)N2CCCC[C@H]2C(=O)O[C@H]([C@H](C)C[C@@H]2CC[C@@H](OCCO)[C@H](OC)C2)CC(=O)[C@H](C)/C=C(\C)[C@@H](O)[C@@H](OC)C(=O)[C@H](C)C[C@H](C)/C=C/C=C/C=C/1C` [Everolimus] as the compound, how does the synaptosome phagocytic index read?
**A.** 0.223

**Q.** With `NS(=O)(=O)Cc1noc2ccccc12` [Zonisamide] as the compound, how does the synaptosome phagocytic index read?
**A.** 0.742

**Q.** For `CCC(=O)NCC[C@@H]1CCc2ccc3c(c21)CCO3` [Ramelteon], which synaptosome phagocytic index is on record?
**A.** 0.767

**Q.** How did the synaptosome phagocytic index turn out when `COc1ccc(-c2c(C)nn3c(C(F)(F)F)cc(C)nc23)c(F)c1F` was run?
**A.** 0.98

**Q.** For `CC(C(=O)O)c1cccc(C(=O)c2ccccc2)c1` (stereo not given) [Ketoprofen], which synaptosome phagocytic index is on record?
**A.** 0.731

**Q.** Which synaptosome phagocytic index does the source give for `CCOC(=O)C1=CCCC[C@H]1S(=O)(=O)Nc1ccc(F)cc1Cl` [Resatorvid] here?
**A.** 0.156

**Q.** How did the synaptosome phagocytic index turn out when `C=CC(=O)Nc1cc(Nc2nccc(-n3cc(CN(C)C)c(-c4ccccc4)n3)n2)c(OC)cc1N1CCOCC1` [Lazertinib] was run?
**A.** 0.0589

**Q.** Which synaptosome phagocytic index does the source give for `OC(Cn1cncn1)(Cn1cncn1)c1ccc(F)cc1F` [Fluconazole] here?
**A.** 0.902

**Q.** `CCc1cc(Nc2nc(-c3ccc(-n4cnc(C)c4)c(F)c3)cs2)c(C)cc1C` was tested. Which synaptosome phagocytic index did it give?
**A.** 0.666

**Q.** For `CC1OC2(CS1)CN1CCC2CC1` (stereo not given) [Cevimeline_(hydrochloride_hemihydrate)], which synaptosome phagocytic index is on record?
**A.** 0.63

**Q.** `CS(=O)(=O)CCNCc1ccc(-c2ccc3ncnc(Nc4ccc(OCc5cccc(F)c5)c(Cl)c4)c3c2)o1` [Lapatinib_(ditosylate)] was tested. Which synaptosome phagocytic index did it give?
**A.** 0.126

**Q.** How did the synaptosome phagocytic index turn out when `O=C1CCc2ccc(OCCCCN3CCN(c4cccc(Cl)c4Cl)CC3)cc2N1` [Aripiprazole] was run?
**A.** 0.885

**Q.** `Nc1cc(C(F)(F)F)c(-c2cc(N3CCOCC3)nc(N3CCOCC3)n2)cn1` [Buparlisib] was tested. Which synaptosome phagocytic index did it give?
**A.** 1.13

**Q.** With `COc1ccc2c3c1O[C@H]1C[C@@H](O)C=C[C@@]31CCN(C)C2` [Galanthamine] as the compound, how does the synaptosome phagocytic index read?
**A.** 0.617

**Q.** For `Nc1nc2c(ncn2COC(CO)CO)c(=O)[nH]1` [Ganciclovir], which synaptosome phagocytic index is on record?
**A.** 0.98

**Q.** For `O=C(c1cc(Cc2n[nH]c(=O)c3ccccc23)ccc1F)N1CCN(C(=O)C2CC2)CC1` [Olaparib], which synaptosome phagocytic index is on record?
**A.** 0.997

**Q.** Which synaptosome phagocytic index does the source give for `CN1CCN2c3ncccc3Cc3ccccc3C2C1` (stereo not given) [Mirtazapine] here?
**A.** 1.1

**Q.** Which synaptosome phagocytic index does the source give for `CC(=O)[C@H]1CC[C@H]2[C@@H]3CC=C4C[C@@H](OS(=O)(=O)O)CC[C@]4(C)[C@H]3CC[C@]12C` [Pregnenolone_monosulfate] here?
**A.** 0.895

**Q.** With `O=C(c1ccccc1)c1ccc2n1CCC2C(=O)O` (stereo not given) [Ketorolac_(tromethamine_salt)] as the compound, how does the synaptosome phagocytic index read?
**A.** 0.874

**Q.** How did the synaptosome phagocytic index turn out when `O=C(Oc1ccccc1C(=O)O)c1ccccc1O` [Salsalate] was run?
**A.** 0.409

**Q.** `C[N+]1([O-])CCN(C2=Nc3cc(Cl)ccc3Nc3ccccc32)CC1` [Clozapine_N-oxide_(dihydrochloride)] was tested. Which synaptosome phagocytic index did it give?
**A.** 0.606

**Q.** With `Nc1cc(C(F)(F)F)c(-c2nc(N3CCOCC3)nc(N3CCOCC3)n2)cn1` [Bimiralisib] as the compound, how does the synaptosome phagocytic index read?
**A.** 0.518

**Q.** How did the synaptosome phagocytic index turn out when `Fc1ccc(-c2ccc3c(c2)[nH]c2ccncc23)cn1` was run?
**A.** 0.711

**Q.** With `S=c1nc[nH]c2nc[nH]c12` [6-Mercaptopurine] as the compound, how does the synaptosome phagocytic index read?
**A.** 0.669

**Q.** With `CCCCN1CCCCC1C(=O)Nc1c(C)cccc1C` (stereo not given) [Bupivacaine_(hydrochloride)] as the compound, how does the synaptosome phagocytic index read?
**A.** 0.836

**Q.** With `COc1ncccc1-c1cnn2ccc(N3CCN(C(=O)OC(C)C)CC3)nc12` as the compound, how does the synaptosome phagocytic index read?
**A.** 0.708

**Q.** How did the synaptosome phagocytic index turn out when `CC(C)NCC(O)COc1cccc2ccccc12` (stereo not given) [Propranolol_(hydrochloride)] was run?
**A.** 1.1

**Q.** Which synaptosome phagocytic index does the source give for `CCOCc1cc(OC)c(-c2ccc(C[C@H](NC(=O)c3c(F)cccc3F)C(=O)O)cc2)c(OC)c1` [Firategrast] here?
**A.** 0.931

**Q.** How did the synaptosome phagocytic index turn out when `CN1C(=O)[C@@H](NC(=O)c2n[nH]c(Cc3ccccc3)n2)COc2ccccc21` was run?
**A.** 1.15

**Q.** With `COC[C@@H](c1ccc(C(F)(F)F)cc1)N1CCN(C2(C)CCN(C(=O)c3c(C)ncnc3C)CC2)C[C@@H]1C` [Vicriviroc_(maleate)] as the compound, how does the synaptosome phagocytic index read?
**A.** 0.947

**Q.** With `CN(C)C(=N)NC(=N)N` [Metformin] as the compound, how does the synaptosome phagocytic index read?
**A.** 1.28

**Q.** How did the synaptosome phagocytic index turn out when `CCC(=N\O)/C(C)=C/c1ccc(F)cc1` was run?
**A.** 0.93

**Q.** `CCc1cc2c(cc1N1CCC(N3CCOCC3)CC1)C(C)(C)c1[nH]c3cc(C#N)ccc3c1C2=O` [Alectinib_(Hydrochloride)] was tested. Which synaptosome phagocytic index did it give?
**A.** 0.192

**Q.** How did the synaptosome phagocytic index turn out when `COc1ccc2c(c1)c(CC(=O)O)c(C)n2C(=O)c1ccc(Cl)cc1` [Indomethacin] was run?
**A.** 1.22

**Q.** `Cc1ncc([N+](=O)[O-])n1CCO` [Metronidazole] was tested. Which synaptosome phagocytic index did it give?
**A.** 0.51

**Q.** How did the synaptosome phagocytic index turn out when `CCc1cc2c(cc1N1CCC(N3CCOCC3)CC1)C(C)(C)c1[nH]c3cc(C#N)ccc3c1C2=O` [Alectinib] was run?
**A.** 0.538

**Q.** Which synaptosome phagocytic index does the source give for `CC(=O)Nc1nnc(S(N)(=O)=O)s1` [Acetazolamide] here?
**A.** 1.03

**Q.** Which synaptosome phagocytic index does the source give for `CO/N=C(\C(=O)N[C@@H]1C(=O)N2C(C(=O)O)=C(C[N+]3(C)CCCC3)CS[C@H]12)c1csc(N)n1` [Cefepime_(Dihydrochloride_Monohydrate)] here?
**A.** 0.597

**Q.** Which synaptosome phagocytic index does the source give for `CCCCN1C[C@H](O)[C@@H](O)[C@H](O)[C@H]1CO` [Miglustat_(hydrochloride)] here?
**A.** 1.04
